In PubChem BioAssay AID1259421 (Broad Institute, 2018):
Several values for one entry are separate records, joined by “and”; a condition that tells them apart may be missing. Identical values can stand only once. About 610 (9.5%) of roughly 6,400 compounds were called active. Cut-off read from the data, not from the text of the source: active = activity change below about -70%; inconclusive = no clear call, values can overlap the other calls; inactive = above that. The full list was thinned out, with actives kept by preference. Where a structure was tested more than once in an assay, its records may differ in their call. Where a SMILES comes first, the peptide text is derived from it.

Assay: T. gondii ME49Luc in HeLa cells, luciferase assay, 72 h, no IFN-y (AID 1259421)
Details: stronger effect = lower value, concentration not given here

Structure (SMILES) | activity change, negative = inhibition
CC[C@H]1CN2CCC1C[C@@H]2[C@H](O)c1ccnc2ccc(OC)cc12 (stereo partly specified) | 19.4% (inactive)
CCC(C)C(=O)O[C@H]1[C@H](O)C2C(CN3CC(C)CCC3[C@@]2(C)O)C2C[C@]34O[C@]5(O)C(OC(=O)C(C)(O)CC)CC[C@@]3(C)C5C(OC(C)=O)[C@@H](OC(C)=O)C4[C@@]21O (stereo partly specified) | 1.67% (inactive)
N[C@@H](Cc1ccc(O)cc1)C(=O)NCC(=O)NCC(=O)O (H-Tyr-Gly-Gly-OH) | -5.06% (inactive)
CC(C)(C)OC(=O)c1ncn2c1[C@@H]1CCCN1C(=O)c1c(Br)cccc1-2 | 6.65% (inactive)
C#Cc1cccc2c1c(C(=O)c1ccc(Cn3c(C)nc4cnccc43)c(F)c1)cn2C(=O)N(C)C | -7.53% (inactive)
CN1C(=O)CC(=O)N(c2ccccc2)c2cc(Cl)ccc21 | 7.34% (inactive)
Cc1cc(C)cc(C(=O)OC2CC3CCC(C2)N3C)c1 (stereo unspecified) | -12.3% (inactive) and -9.52% (inactive)
Fc1cc(F)c2c(c1)[C@H]1C=CC[C@H]1C(c1cccnc1)N2 (stereo partly specified) | -75.5% (active)
CC(=O)O[C@H]1C(=O)[C@@]2(C)C([C@H](OC(=O)c3ccccc3)[C@]3(O)C[C@H](O)C(C)=C1C3(C)C)[C@]1(OC(C)=O)CO[C@@H]1C[C@@H]2O (stereo partly specified) | -56.1% (inactive)
CC(=O)OCC(=O)[C@H]1CC[C@H]2[C@@H]3CC[C@H]4C[C@H](O)CC[C@]4(C)[C@H]3C(=O)C[C@]12C | -8.47% (inactive)
CC12CCC3C(CCC4C(=O)C(=O)CCC43C)C1CCC2=O (stereo unspecified) | 21.2% (inactive)
CN=C(NS(=O)(=O)c1ccc(Cl)cc1)N1C[C@H](c2ccccc2)C(c2ccc(Cl)cc2)=N1 | 38.2% (inactive)
Cc1nnc2ccc(-c3cccc(C(F)(F)F)c3)nn12 | -56.7% (inactive) and -76.7% (active)
C[N@@+]1(CC2CC2)CC[C@]23c4c5ccc(O)c4O[C@H]2C(=O)CC[C@]3(O)[C@H]1C5 | -5.91% (inactive)
CN1C2C[C@H](OC(=O)[C@H](CO)c3ccccc3)C[C@H]1[C@@H](O)C2 | 4.91% (inactive)
O=[N+]([O-])NC1=NCCN1Cc1ccc(Cl)nc1 | 8.16% (inactive)
C[C@@H]1O[C@@H](O[C@@H]2C=C3CCC4C(CC[C@]5(C)[C@@H](c6ccc(=O)oc6)CC[C@]45O)[C@@]3(C)CC2)C(O)C(O)[C@H]1O (stereo partly specified) | -85.7% (active)
CN1C(=O)CCS(=O)(=O)C1c1ccc(Cl)cc1 (stereo unspecified) | 18% (inactive) and -3.16% (inactive)
C[C@H](N)Cc1cnc[nH]1 | 10.9% (inactive)
C[C@]12CCC(=O)C(=O)C1CC[C@@H]1[C@@H]2CC[C@]2(C)C(=O)CC[C@@H]12 (stereo partly specified) | 1.31% (inactive)
CC1(C)C2CC(=O)[C@]3(C)C(CC[C@@]4(C)[C@H](c5ccoc5)OC(=O)[C@H]5O[C@]543)[C@@]2(C)C(=O)C[C@H]1O (stereo partly specified) | -1.25% (inactive)
Oc1ccc2c3c1OC1[C@@H](O)CC[C@@]4(O)[C@@H](C2)N(CC2CCC2)CC[C@]314 (stereo partly specified) | 3.08% (inactive)
C[C@]12CC[C@H](OC3OC(O)C(O)C(O)C3O)C=C1CCC1C2CC[C@]2(C)[C@@H](c3ccc(=O)oc3)CC[C@]12O (stereo partly specified) | -83.9% (active)

Structure (SMILES) | activity change, negative = inhibition
C=C1CC2C(CC[C@]3(C)C(=O)CCC23)[C@@]2(C)C=CC(=O)C=C12 (stereo partly specified) | 11.4% (inactive)
O=C1/C(=C/c2ccccc2)C[C@@]2(O)C3Cc4ccc(O)c5c4[C@@]2(CCN3CC2CC2)[C@H]1O5 | 1.86% (inactive)
CC(=O)O[C@H]1C[C@H](O[C@H]2[C@@H](O)C[C@H](O[C@H]3[C@@H](O)C[C@H](O[C@H]4CC[C@@]5(C)C(CCC6C5C[C@@H](O)[C@]5(C)[C@@H](C7=CC(=O)OC7)CC[C@]65O)C4)O[C@@H]3C)O[C@@H]2C)O[C@H](C)[C@H]1O[C@@H]1O[C@H](CO)[C@@H](O)[C@H](O)[C@H]1O (stereo partly specified) | -75.3% (active) and -89.3% (active)
O=C(N[C@H]1CN2CCC1CC2)c1cc2cccc(Cl)c2s1 | 25.6% (inactive)
CC(N)Cn1ccc2cc(F)c(Cl)cc21 (stereo unspecified) | 4.63% (inactive)
C[C@]12CCC(=O)C=C1CCC1C2CC[C@@]2(C)C1CC[C@@H]2O (stereo partly specified) | -78.3% (active) and -86.2% (active)
CC(=O)[C@H]1CC[C@H]2[C@@H]3CC[C@H]4C[C@H](O)CC[C@]4(C)[C@H]3C(=O)C[C@]12C | 12.1% (inactive)
CN1C2CCC1CC(OC(c1ccccc1)c1ccccc1N)C2 (stereo unspecified) | 16.3% (inactive)
COc1ccc(C(=O)O)cc1OC | 8.1% (inactive)
C[C@@H]1O[C@@H](O[C@H]2CC[C@]3(C=O)C4CC[C@]5(C)[C@@H](C6=CC(=O)OC6)CC[C@]5(O)C4CC[C@]3(O)C2)[C@H](O)[C@H](O)[C@H]1O (stereo partly specified) | -76.4% (active)
O=C(N[C@H]1CN2CCC1CC2)c1ccc(Cl)cc1 | 10.2% (inactive) and 9.22% (inactive)
CCCCC1(C2CCCC2)Cc2cc(OCCCC(=O)O)c(Cl)c(Cl)c2C1=O (stereo unspecified) | -6.67% (inactive)
CC1(C)CC[C@]2(C(=O)O)CC[C@]3(C)[C@H](C(=O)C=C4[C@@]5(C)C=C(C#N)C(=O)C(C)(C)[C@@H]5CC[C@]43C)[C@@H]2C1 | -98.8% (active)
COc1cc2c3cc1Oc1c(OC)c(OC)cc4c1[C@@H](Cc1cccc(c1)Oc1ccc(c(O)c1)C[C@@H]3N(C)CC2)N(C)CC4 | -11.3% (inactive)
NC1=NC(=O)N2CC12 (stereo unspecified) | 6.84% (inactive)
C/C(=C\c1csc(C)n1)[C@H]1C[C@@H]2O[C@]2(C)CCC[C@H](C)[C@H](O)[C@@H](C)C(=O)C(C)(C)[C@@H](O)CC(=O)O1 | -66.8% (inactive)
ClC=C(Cl)Cl | 8.81% (inactive)
O=C(O)CCCCCCNC1c2ccccc2CCc2ccccc21 | 30.7% (inactive)
C#C[C@]1(O)CC[C@H]2[C@@H]3CCC4=CC(=O)CCC4=C3C=C[C@@]21CC | -82.3% (active)
CC(=O)O[C@@H]1C[C@@]2(C)[C@H](c3ccoc3)C[C@H]3O[C@]32[C@]2(C)C(=O)C(=O)C3C(C)(C)C(=O)C=C[C@]3(C)C12 (stereo partly specified) | -89.9% (active)
Cc1cc(OC(=O)N2CCCCC2)c(C(C)C)cc1[N+](C)(C)C | -5.32% (inactive)
CN1C2CCC1CC(OC(c1ccc(F)cc1)c1ccc(F)cc1)C2 (stereo unspecified) | 22.3% (inactive) and 38.4% (inactive)
CC[C@@H]1[C@@H](C)O[C@@](O)([C@@H](C)[C@H](O)[C@H](C)[C@H]2OC(=O)/C=C/C=C/[C@H](C)[C@H]([C@@H](C)[C@@H](O)[C@H](C)[C@@]3(O)C[C@@H](O[C@H]4C[C@H](O)[C@H](O)[C@H](C)O4)[C@H](CC)[C@@H](C)O3)OC(=O)/C=C/C=C/[C@H]2C)C[C@H]1O[C@H]1C[C@H](O)[C@H](O)[C@H](C)O1 | -83.6% (active)
